Tg IFNy HTS: blocks Toxoplasma gondii growth in the presence of IFN-gamma | Toxoplasma gondii growth in IFN-gamma-treated host cells; stronger effect = lower value | activity change, negative = inhibition, % (concentration not given with the values) | actives 3.8% (n = 69,000) | AID 1259416; in the data active = activity change below about -70%, passing the limit was not always enough;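 also: host cells are HeLa cells infected with Toxoplasma gondii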
Numbers stand for hits; . = inactive; ! = not confirmed by another sample. The full list was thinned out, with hits kept by preference.

SMILES	Tg IFNy HTS
COc1ccccc1N1CCN(c2nc(-c3ccc(Cl)cc3)nc3ccccc23)CC1	.
O=S(=O)(c1cccc(F)c1)N1CCC2(CC1)Nc1ccccc1-n1cccc12	.
O=C1C2C3C=CC(O3)C2C(=O)N1OCc1c(F)cccc1Cl (stereo not drawn)	.
COCC(=O)n1nc(-c2ccco2)nc1NCc1cccs1	.
CN(C)C(=O)Cn1c2c(ccc1=O)CCN(Cc1nccs1)CC2	.
CC(Cn1cncn1)NCc1noc(C2CCCC2)n1 (stereo not drawn)	.
CC(C(=O)O)n1c(C2CCC2)n[nH]c1=O (stereo not drawn)	.
CCCC(=O)N1CC[C@H]2[C@H](CC1)S(=O)(=O)CCN2C	.
Cc1cc(C)n(Cc2nc(-c3ccc(NC(=O)c4ccccc4F)cc3)oc2C)n1	.
COC(=O)c1c(NCCc2c[nH]c3ccccc23)c2ccccc2[nH]c1=O	-89
CC(C(=O)NCc1csc(N)n1)N1C(=O)c2cccc3cccc1c23 (stereo not drawn)	.
COc1cc(CNc2nc(-c3nnc(-c4ccc(C)cc4)o3)nc3ccccc23)cc(OC)c1OC	.
Cc1ccc(CN2C[C@H]3CCCO[C@H]3[C@H](N3CCCC3=O)C2)o1	.
CCN1CCN(Cc2ccc(C(=O)N3CCC(N4CCCCC4)CC3)cc2)C(=O)C1=O	.
COc1ccc2[nH]c3c(c2c1)CCNC31C(=O)N(C)c2ccccc21 (stereo not drawn)	.
COc1ccc(C2(CNCc3cc(-c4ccc(Cl)cc4)c[nH]c3=O)CCOCC2)cc1	.
CN1CC(=O)N(c2cccc(F)c2)CC12CCN(C(=O)c1ccc[nH]1)C2 (stereo not drawn)	.
Cc1cccc(C(=O)N2C[C@H]3CN(c4ccsc4)C(=O)[C@H]3C2)n1	.
O=C(NCc1cccnc1)C1CCN(Cc2cc3ccccc3n2Cc2ccccc2Cl)CC1	.
COc1cc(/C=C/c2ccc(OC)cc2OC)cc(OC)c1	-76!
O=C(CSc1cn[nH]n1)Nc1ccccc1	.
CCCNC(=O)N1CCC2(CC1)c1cccn1-c1ccc(C)cc1N2CC	.
Cc1nn(Cc2nc(-c3ccc(NC(=O)c4cccc(F)c4)cc3)oc2C)c(C)c1C	.
CCCCOc1ccccc1C(=O)N1CCCC2(CN(C)C(=O)O2)C1 (stereo not drawn)	.
CN1CCN(C2=Nc3ccccc3Sc3ccc(Cl)cc32)CC1	.
SMILES	Tg IFNy HTS
Cc1ccc(C(=O)N2CCCC2c2nonc2C)cc1NC(=O)C1CC1 (stereo not drawn)	.
CCc1ccc(C(=O)Nc2ccc3c(c2)CCC(=O)N3CCOC)cc1	-74
Cc1ccccc1CNc1nc(-c2nnc(-c3ccccc3)o2)nc2ccccc12	-90
CN(C)CC[C@H](CSc1ccccc1)Nc1ccc(S(=O)(=O)NC(=O)c2ccc(N3CCN(Cc4ccccc4-c4ccc(Cl)cc4)CC3)cc2)cc1[N+](=O)[O-]	-76.2
COc1ccc(OC)c(CNC(=O)c2nc(Nc3ccc(C)cc3)c3ccccc3n2)c1	.
CN1C(=O)C(F)=C[C@]2(C)[C@H]3CC[C@]4(C)[C@@H](C(=O)NCc5nc6ncccc6[nH]5)CC[C@H]4[C@@H]3CC[C@@H]12	.
O=C(NC(Cc1ccccc1)c1ccc2c(c1)OCCO2)c1cc2c([nH]c1=O)CCC2 (stereo not drawn)	.
CCCCn1ncc(C)c1NC(=O)c1cccc(CN2CC[C@H](O)C2)c1	.
O=C1CC(Nc2cnc3ccccc3n2)CN1CC1CCCCC1 (stereo not drawn)	.
CCN1C(=O)CCc2cc(NC(=O)c3ccc(C)cc3)ccc21	.
Cc1ccc(-c2nc(C(=O)N3CCC(C)CC3)c3n2CCCCC3)cc1	.
CN(C)CC(=O)N1C[C@H](Oc2cccnc2)[C@@H]2OCCC[C@@H]21	.
COc1cccc(C#Cc2ccc3c(c2)O[C@H](CN(C)C(=O)CN2CCOCC2)[C@H](C)CN([C@H](C)CO)S3(=O)=O)c1	.
COc1ccccc1C(=O)NCCc1sc(-c2ccc(Cl)cc2)nc1C	-107
COC(=O)c1cccc(NC(=O)N2CCC3(CC2)Nc2cc(F)ccc2-n2cccc23)c1	.
Cc1cc(C)n(Cc2nc(-c3ccc(NC(=O)c4ccc(F)cc4F)cc3)oc2C)n1	-84.8
Clc1ccccc1CNc1nc(-c2nnc(-c3ccccc3)o2)nc2ccccc12	.
CN(Cc1n[nH]c2c1CCCCC2)C(=O)c1cn[nH]n1	.
CC(c1ccco1)N(C)Cc1cccn1-c1ccncc1 (stereo not drawn)	.
O=C(c1ccc(F)cc1F)N1CCC(c2nc3ccc(-c4cccnc4)cn3n2)CC1	.
CC(C)CN1C(=O)CCc2cc(NC(=O)C3CCCCC3)ccc21	.
CCNC(=O)[C@@H]1C[C@H](N)CN1C(=O)CC1=C(c2cccs2)CCC1=O	.
OCc1ccc(O[C@@H]2O[C@@H](CO)[C@@H](O)[C@H](O)[C@H]2O)cc1	.
CCOc1ccc(CC(=O)NCCc2csc(-c3ccc(F)cc3)n2)cc1	.
Cc1ccccc1NC(=O)Cn1ncc2c(N3CCN(c4ccccc4)CC3)ncnc21	.
SMILES	Tg IFNy HTS
COc1cc2c(Oc3ccc4[nH]c(C)cc4c3F)ncnc2cc1OCCCN1CCCC1	.
O=C(O)C1CCCN(c2ccccn2)C1 (stereo not drawn)	.
Cc1nc2ccc(Cl)cn2c1CN(C)Cc1nc(C2CC2)no1	.
CN(C)CCNC(=O)c1cc(-c2ccn(-c3ccccc3)n2)n2ccccc12	-106
O=C(O)c1ccccc1CN1CCC(C(O)c2cccs2)CC1 (stereo not drawn)	.
Cc1c(CNC(=O)Nc2ccccc2)sc2ccccc12	-78.8
CCCCNc1nc(-c2nnc(-c3ccccc3)o2)nc2ccccc12	-89

Screens (PubChem BioAssay)
